Only a selection was taken, and hits are over-represented in it overall.
mHTT CaM bind – mHTT-calmodulin interaction abrogation | P42858 | AlphaScreen His-mHTT/GST-CaM binding, luminescence | inhibition, % at 15 µM | 190,000 tested, 3.6% active | AID 1671202
Pf apPOL block – Pf-apPOL DNA polymerase inhibition | Recombinant Pf-apPOL, molecular beacon fluorescence, 1.5 h | inhibition, % at 10 µM | 210,000 tested, 0.25% active
Each line names hits and unclear results; the compound was inactive in the other large screens. Cut-off read from the data, not from the text of the source: active = inhibition above about 50%; inactive = the rest.

O=C(c1ccncc1)N1CCC(n2nc(-c3ccsc3)ccc2=O)CC1	none
CCCCC(=O)NC(c1ccc(N(C)C)cc1)c1ccc2cccnc2c1O (configuration not stated)	mHTT CaM bind 100
Cc1cccc(COC[C@H](CC(C)C)N2CCN(C(=O)c3ccc(C(C)(C)C)cc3)CCC2=O)c1	none
Cc1ccc(C2CC(C(F)(F)F)n3ncc(C(=O)NC(C)C)c3N2)cc1 (configuration not stated)	none
O=C(Nc1ccc2c(c1)CCC2)C1CCC(Cn2c(=O)[nH]c3ccsc3c2=O)CC1 (configuration not stated)	none
CC(C)(C)c1ccc(OCC(=O)Nc2ccc3oc(-c4ccncc4)nc3c2)cc1	Pf apPOL block 68
CCN1CCC2(CC1)N=C(c1ccc3c(c1)OCO3)CC(c1cc(Cl)ccc1O)N2 (configuration not stated)	none
COc1ccc(-n2cc(C(=O)N3CCN(c4ccc(F)cc4)CC3)c3ccccc3c2=O)cc1	mHTT CaM bind 78
Cc1ccccc1CN1C(=O)C(=O)c2ccccc21	none
O=C(Nc1ccc2c(N3CCOCC3)ncnc2c1)c1cccc(Br)c1	mHTT CaM bind 53.6
COc1ccc(NC(=O)C2CCN(c3cc(=O)n(C)c(=O)n3C)CC2)c(OC)c1	none
Cc1cccc(CN2CCc3nc(N4CCN(c5ncccn5)CC4)ncc3C2)c1	mHTT CaM bind 100
COc1ccc(C2/C=C\CN(C(=O)C3CCCCC3)CC(=O)N2Cc2ccc(F)cc2)cc1 (configuration not stated)	none
O=C(c1ccc(Cl)cc1)N1CCC(n2c(-c3ccco3)nc3cccnc32)C1 (configuration not stated)	mHTT CaM bind 76.9
CC[N+]1(CC(O)COc2ccc(C(C)(C)CC(C)(C)C)cc2)CCCC1 (configuration not stated)	mHTT CaM bind 84
CC1CN(S(C)(=O)=O)CC(C)O1 (configuration not stated)	none (no result: Pf apPOL block)
Cc1[nH]nc2c1C(c1ccccc1OCc1cccc(Cl)c1)CC(=O)N2 (configuration not stated)	none
O=C(NCc1ccccn1)C1CCCN(S(=O)(=O)N2CCCC2)C1 (configuration not stated)	none
Cc1nc(C)c(-c2ccc(=O)n(CCNC(=O)c3ccno3)n2)s1	none
O=C(Cn1cccc1-c1nc(-c2ccccc2)cs1)NCc1cccnc1	none
Cc1ccc(C2=NN(C(=O)CN(C)C(=O)C3CC3)C(c3ccccc3)C2)cc1C (configuration not stated)	none
N#C/C(=C\c1cccc(Br)c1)c1nn(CCO)c(N)c1C#N	none
CC(C)C(=O)NCc1csc(C2CCCN(C(=O)C3CCCC3)C2)n1 (configuration not stated)	none
CCOC(CNC(=O)c1ccc2c(c1)ncn2-c1cc(OC)c(OC)c(OC)c1)OCC	none
Nc1cc(C2CCN(C(=O)Nc3ccc(F)c(Cl)c3)CC2)no1	none
CCN1C(=O)/C(=C\c2nc3ccccc3c(=O)n2-c2ccccc2C)c2ccccc21	mHTT CaM bind 63.0
COc1cc(OC)c2ccc(=O)oc2c1C(CC(=O)N1CCCC1)c1ccc2c(c1)OCO2 (configuration not stated)	none
O=C(NCCc1cccs1)c1cccc(C2CCCN(C(=O)Nc3ccccc3)C2)c1 (configuration not stated)	none
CCOc1ccc(CNC(=O)C2CCCN(c3nccc(C)n3)C2)cc1 (configuration not stated)	none
N#CC1=C(N)OC(c2ccccc2)=C(n2cnc([N+](=O)[O-])n2)C1c1ccccc1 (configuration not stated)	mHTT CaM bind 75.4
OC(C#Cc1ccccc1)c1ccco1 (configuration not stated)	mHTT CaM bind 99.9, Pf apPOL block 70.4
CC1=C(C#N)C(=O)NC(=O)/C1=C\c1ccc(-c2cccc([N+](=O)[O-])c2)o1	none
CC1=NN(c2ccccc2)C(=O)/C1=C/c1cc(Cl)c(O)c(Cl)c1	mHTT CaM bind 64.0
COc1ccc(Cl)cc1NC(=O)C(Cc1ccccc1)N1C(=O)C2C3C=CC(C3)C2C1=O (configuration not stated)	mHTT CaM bind 51
C[C@@]12CCC=C[C@H]1[C@H](c1ccc3ccccc3c1Br)N(Cc1ccccc1)C2=O	mHTT CaM bind 94
Cc1cc(C)nc(SCC(=O)Nc2ncc(Cc3cccc(C(F)(F)F)c3)s2)n1	none
COCCn1cc2c3c(cccc31)CN(C(=O)Cc1cccc(F)c1)CC2	none
O=C1C=CC2=C3c4cc(O)c(O)cc4CC3(O)COC2=C1O (configuration not stated)	Pf apPOL block 50 (no result: mHTT CaM bind)
CC(=O)Nc1nc(-c2cc3cc(Cl)cc(Cl)c3oc2=O)cs1	Pf apPOL block 98
Cc1cc(NC(=O)c2ccc(Oc3ccc([N+](=O)[O-])cc3)cc2)no1	none
O=[N+]([O-])c1ccc(NCCNS(=O)(=O)Cc2ccccc2)c(Cl)c1	none
CC(C)CN(CC(C)C)c1ccc([N+](=O)[O-])cc1C1Oc2c1c(=O)n(C)c(=O)n2C (configuration not stated)	none
CCOc1ccccc1CN1C(=O)c2ccccc2C1C(=O)NC1CCCC(C)C1C (configuration not stated)	none
COc1ccccc1-c1cc(-c2cc(Cl)ccc2O)n[nH]1	none
Cc1cc(C)c2c(N3CCCCC3)nc(C(=O)N3CCC(C)CC3)nc2n1	none
Cc1cc2c(N3CCCC(C(=O)N4CCN(c5ccccc5)CC4)C3)nccc2s1 (configuration not stated)	mHTT CaM bind 99.8

Assay outcomes as filed in PubChem.
